Rab9 promoter act – Rab9 promoter activation; AID 485297; Potency, µM (doses to about 9.22 µM), actives largely listed as activators; Huh7 Rab9 promoter-luciferase reporter, luminescence, 24 h; actives 2.8% (n = 320,000); further: nearly all actives have a fitted effect of over 60% in size
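Using Huh7 cells stably transfected with Rab9 promoter–luciferase, compounds were incubated 24 h at 37 °C, 5% CO2; luciferase luminescence was read 10 min after reagent addition.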
ELG1 genotox – inducers of genotoxicity in HEK293T ELG1-luciferase cells | actives 1.3% (n = 330,000) | AID 504466 | HEK293T ELG1-luciferase reporter, luminescence, 16 h | Potency, µM (doses to about 46 µM), usual class: activators; further: nearly all actives have a fitted effect of over 60% in size
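After overnight (16 hr) compound treatment at 37 °C, ELG1-luciferase HEK293T cells were lysed with ONE-Glo; luminescence quantified 30 min later at room temperature.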
FLuc modulator – inhibits or activates purified firefly luciferase, miR-21 counter-screen | Potency, µM (highest dose often 57.5 µM), actives largely listed as inhibitors | purified FLuc, Km substrates, luminescence inhibition | actives 6.9% (n = 360,000); further: nearly all actives have a fitted effect of over 55% in size
Target sequence (P08659 whole entry, looked up): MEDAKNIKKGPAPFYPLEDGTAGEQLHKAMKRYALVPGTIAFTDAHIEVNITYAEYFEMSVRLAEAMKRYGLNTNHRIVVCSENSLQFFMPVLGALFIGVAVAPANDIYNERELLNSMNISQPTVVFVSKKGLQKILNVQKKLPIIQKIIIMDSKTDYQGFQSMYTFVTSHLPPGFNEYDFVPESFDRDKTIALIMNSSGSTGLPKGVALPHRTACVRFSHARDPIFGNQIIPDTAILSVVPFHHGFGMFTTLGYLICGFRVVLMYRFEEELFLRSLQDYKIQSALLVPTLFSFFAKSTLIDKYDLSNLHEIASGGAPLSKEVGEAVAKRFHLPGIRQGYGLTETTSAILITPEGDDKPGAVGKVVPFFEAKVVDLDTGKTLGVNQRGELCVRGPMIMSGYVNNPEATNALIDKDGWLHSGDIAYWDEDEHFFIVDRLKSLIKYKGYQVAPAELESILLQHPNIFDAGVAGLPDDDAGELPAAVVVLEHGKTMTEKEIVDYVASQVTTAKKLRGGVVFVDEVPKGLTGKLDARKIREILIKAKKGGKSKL
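Biochemical qHTS of compounds, final roughly 60 µM downward over six points, against 10 nM purified firefly luciferase using Km concentrations of substrates (10 uM D-luciferin, 10 uM ATP) in Tris acetate pH 7.5 buffer; luminescence output.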
SMN2 splice enh – increases expression of the SMN2 splice variant; HEK293 SMN2-luciferase splicing reporter, luminescence, 30-36 h; Potency, µM (series often up to 46.1 µM), hits mostly activators; actives 2.8% (n = 210,000); further: nearly all actives have a fitted effect of over 55% in size
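HEK293 cells carry an SMN2 minigene-luciferase reporter in which exon 7 inclusion puts luciferase in frame. Cells were seeded at 2000 cells/well, attached for 10-12 hours, then exposed to compounds for 30-36 hours at 37C before ONE-Glo luminescence.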
NPC1 promoter act – activates the NPC1 promoter. Huh7 NPC1 promoter luciferase reporter, 24 h. Potency, µM (highest dose often 9.22 µM), usual class: activators. actives 2.4% (n = 320,000); further: nearly all actives have a fitted effect of over 60% in size
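In 1536-well qHTS, Huh7 cells harboring an NPC1 promoter–luciferase construct received compound for 24 h; activation was quantified by luminescence following luciferase reagent addition.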
Hits are given with their value; - = inactive; ? = inconclusive; . = not tested or not shown; [ ] = remark or other dose. Rows were chosen to be rich in hits. Some 7.5% of all compounds tested hit in one or more screens of this group. The call rests on the fitted dose curve; in most records, active means well fitted curve in the direction sought with a large enough effect; inconclusive means small, poorly fitted or top-dose-only effect, or another doubt; inactive means no such curve, though single readings can be large; an effect the other way counts as inactive or inconclusive.

SMILES | Rab9 promoter act | ELG1 genotox | FLuc modulator | SMN2 splice enh | NPC1 promoter act
CCCn1nnc(NC(=O)c2sc3ccccc3c2Cl)n1 | 3.16µM | 9.2µM | 26.9µM | ? | ?
C=CCc1c(C)nc(C)nc1N/N=C/c1ccccc1 | - | - | - | - | -
CC(C)(C)OC(=O)NN1CC(=O)N2Cc3[nH]c4ccccc4c3C[C@H]2C1=O | - | - | - | . | -
CCC/C=N/NC(=O)c1cc(-c2ccccc2)nc2ccccc12 | - | - | ? | - | -
O=C(CSc1nnc(NC(=O)C2CC2)s1)NCc1ccccc1Cl | - | - | - | . | -
CCN(CC)c1ccc(NC(=O)C2CCN(c3nnc(-n4cccc4)s3)CC2)c(C)c1 | . | . | - | . | .
COc1ccc(OC)c(C(=O)COC(=O)CN2C(=O)NC3(CCCCC3C)C2=O)c1 (stereo not given) | - | - | - | . | -
COc1ccc2c(c1)oc(=O)c1cc(OC)ccc12 | 2.5µM | 10µM | 3µM | . | 2.5µM
O=C(COc1ccc([N+](=O)[O-])cc1)N/N=C/c1cc([N+](=O)[O-])ccc1N1CCOCC1 | - | - | - | - | -
Cc1nc2ccccn2c1C(=O)N/N=C/c1ccc2c(c1)OCO2 | - | ? | 12µM | ? | -
Cc1ccc(NC(=O)N2CCCCC2)cc1NC(=O)N1CCCCC1 | - | - | ? | . | -
COc1ccc(-c2nnc(SCc3ccc(C(=O)O)cc3)n2N)cc1 | - | - | - | . | -
CCn1c(-c2ccccc2)csc1=Nc1ccc(O)cc1 | 2.2µM | ? | 8.5µM | ? | 2.8µM
COc1ccccc1NC(=O)c1ccc(NC(=O)c2ccco2)cc1 | - | - | - | . | -
CC(C)Oc1ccc(/C=N/NC(N)=S)cc1 | ? | - | 15.1µM | ? | ?
CCOC(=O)CSc1nc2ccccc2c(=O)n1NC(=O)c1ccccc1 | 3.5µM | ? | ? | 16µM | ?
CC/C(=N\NC(=O)C1CCCC1)c1cccc(Br)c1 | - | - | - | . | -
O=C(COc1ccc(Br)cc1CO)Nc1ccc(S(=O)(=O)N2CCCCC2)cc1 | - | - | - | . | -
O=[N+]([O-])c1cccc(-c2ncc3ccccn23)c1 | ? | - | - | - | -
O=C(CSc1nnc(-c2ccco2)o1)c1ccccc1 | ? | - | ? | - | ?
C/C(=N\NC(=O)c1c(Cl)c(C)nn1C)c1ccc(NC(=O)c2ccncc2)cc1 | - | - | - | - | -
CCCS(=O)(=O)NCc1cn2c(C)csc2n1 | ? | 12µM | ? | 11µM | ?
Cc1cn2c(=O)cc(COC(=O)c3ccc(NC(=O)COc4ccccc4C)cc3)nc2s1 | . | . | - | . | .
O=C(CSc1nnc(-c2ccccn2)o1)Nc1ccccc1 | 2.5µM | ? | - | 11µM | 2.5µM
Cc1cc(C(=O)CSc2nc(N)cc(N)n2)c(C)n1-c1cccc(F)c1 | - | - | 24µM | - | -
SMILES | Rab9 promoter act | ELG1 genotox | FLuc modulator | SMN2 splice enh | NPC1 promoter act
O=C(/C=C/c1cccs1)NC1CC1 | - | - | - | - | -
O=C(CSc1nnc(-c2ccco2)o1)c1ccc[nH]1 | 2.24µM | ? | ? | 17.8µM | ?
CCn1c(SCC#N)nc2c(c1=O)C1(CCCC1)Cc1ccccc1-2 | - | - | - | - | -
CCc1ccccc1NC(=O)Nc1ccsc1C(=O)OC | - | - | ? | . | -
CCc1nnc(NC(=O)CSc2nc3c(cc2C#N)CCCC3)s1 | 0.501µM | ? | 0.849µM | 5.62µM | 0.891µM
COc1ccc(C(=O)Nc2ccc3[nH]ncc3c2)cc1 | 2.82µM | 8.2µM | 1.9µM | . | 0.891µM
CCc1ccc(-c2cc(C(=O)Nn3cnnc3)c3ccccc3n2)cc1 | ? | ? | 0.0675µM | ? | ?
COc1ccc(C(=O)Nc2ccc(Cl)c(Cl)c2)c(OC)n1 | ? | ? | 0.953µM | 3.16µM | -
O=C(N/N=C/c1ccccc1OC(F)F)C1=COCCO1 | - | - | - | - | -
Cc1ccc(CC(=O)Nc2ccc(F)c([N+](=O)[O-])c2)cc1C | - | - | - | - | -
O=C(Nc1ccc(C(=O)N2CCOCC2)cc1)Nc1cccc(Cl)c1 | - | - | 15µM | ? | ?
O=C(NCCCN1CCOCC1)c1sc2cc([N+](=O)[O-])ccc2c1Cl | - | - | ? | - | -
COc1ccc(-c2cc(C(=O)O)nc3ccc4ccccc4c23)cc1OC | - | - | 4.26µM | - | -
O=C(Nc1ccc(-c2ccc(N3CCCCC3)nn2)cc1)c1ccco1 | 2.82µM | ? | 4.78µM | . | ?
CCCOc1ccc(NC(=O)CC2C(=O)N(c3ccccc3)C(=O)N2Cc2ccc(F)cc2)cc1 (stereo not given) | . | . | - | . | .
O=C(COn1nnc2ccccc21)NCC1CCCCC1 | - | 13µM | 17µM | - | -
CC12CC(c3ccccc3O1)C(C(=O)N1CCOCC1)C(=O)N2 (stereo not given) | - | - | - | . | -
CCCOC(=O)CSc1ncnc2sc3c(c12)CCC(C)C3 (stereo not given) | . | . | 8.5µM | - | .
O=C(NC(=S)NCc1ccccc1)C1CC1 | - | - | - | . | -
CCN1CCN(c2ccc(NC(=O)c3cccc(F)c3)cc2Cl)CC1 | 3.5µM | ? | 17µM | . | ?
CCN(CC)S(=O)(=O)c1ccc(N2CCc3ccccc3C2)nc1 | - | - | ? | . | -
Cc1cc(-c2ccccc2)nc(N/N=C/c2ccco2)n1 | ? | - | 12µM | - | ?
Nc1ncnc2c1ncn2CCOc1ccccc1 | - | ? | -[2.3 µM] | - | -
Cc1ccc(S(=O)(=O)c2nc(-c3ccccc3Cl)oc2N(C)C)cc1 | - | ? | 15µM | . | -
CCOc1ccc2nc(NC(=O)Cn3[nH]c(=O)c4ccccc4c3=O)sc2c1 | ? | ? | 15µM | . | ?
SMILES | Rab9 promoter act | ELG1 genotox | FLuc modulator | SMN2 splice enh | NPC1 promoter act
Cc1c(CCOC(=O)c2cc([N+](=O)[O-])cc([N+](=O)[O-])c2)sc[n+]1CC(=O)c1ccc(Br)cc1 | - | - | - | - | -
CC(=O)N1CCN(C(=O)COC(=O)c2ccc(S(C)(=O)=O)cc2)CC1 | . | - | . | . | .
COC(=O)c1cc(-c2ccc(OC)cc2)on1 | - | - | 8.5µM | . | -
CCN(CC)S(=O)(=O)c1ccc(NC(=O)c2ccc(CN3CCOCC3)cc2)cc1 | - | - | - | - | -
NS(=O)(=O)c1ccc(NC(=O)COC(=O)C2CCCCC2)cc1 | - | - | ? | - | -
CCc1ccc(Nc2n[n+](-c3ccccc3)c(-c3c(Cl)cccc3Cl)s2)cc1 | - | - | - | . | -
O=C(/C=C/c1ccccc1Cl)Nc1ccncc1 | 2.82µM | - | 4.26µM | - | ?
COc1ccc(C(=O)Nc2cccc(-c3ccc(N4CCOCC4)nn3)c2)cc1OC | 2.8µM | - | 0.76µM | . | ?
Cc1c(-c2ccccc2)nnn1-c1ccc(F)cc1F | ? | ? | 21µM | . | ?
CCN(CC)S(=O)(=O)c1cc(C(=O)Nc2ccccc2[N+](=O)[O-])ccc1Cl | ? | ? | 9.5µM | -[1.84 µM] | ?
O=C(Cc1ccc(-c2ccccc2)cc1)Nc1ccccc1 | - | ? | - | . | -
O=C(COC(=O)c1c2c(nc3ccccc13)CCCC2)c1cccs1 | - | - | 11µM | - | -

High-throughput results deposited in PubChem BioAssay by National Center for Advancing Translational Sciences (NCATS).
